Binding signal data for 39 sequences are collected here from PMC5700166.

The target in this assay is T1, GST-Nv-NF-kB (Ser allele) (Nematostella vectensis, UniProt A7UNT2 2-411).
T1 sequence: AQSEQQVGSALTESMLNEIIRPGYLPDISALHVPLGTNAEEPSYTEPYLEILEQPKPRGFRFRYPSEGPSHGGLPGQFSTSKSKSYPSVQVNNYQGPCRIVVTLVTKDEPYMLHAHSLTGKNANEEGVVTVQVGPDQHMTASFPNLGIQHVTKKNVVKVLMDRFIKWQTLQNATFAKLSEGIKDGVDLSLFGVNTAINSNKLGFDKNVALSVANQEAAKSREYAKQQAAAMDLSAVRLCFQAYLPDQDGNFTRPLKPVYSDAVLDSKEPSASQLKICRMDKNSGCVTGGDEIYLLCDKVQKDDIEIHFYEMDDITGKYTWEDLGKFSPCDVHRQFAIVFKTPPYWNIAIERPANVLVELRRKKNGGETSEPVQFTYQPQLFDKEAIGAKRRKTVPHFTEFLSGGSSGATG
Briefly: protein-binding microarray (PBM); PBM: ~300 nM protein, 6 mM HEPES pH 7.8, 80 mM KCl, 0.5 mM EDTA, 0.5 mM EGTA, 6% glycerol, 35 ng/ul poly-dIdC, 1% milk, 1 h, room temperature; Ap Aiptasia and Nv Nematostella (sea anemones) / Co Capsaspora / Aq Amphimedon (sponge) / Dm Drosophila / Hu human; RHD is the Rel homology domain; high values mean tight binding. The conditions noted are these: dsDNA, one strand shown.
“CCGATTAACATCAAAGAATTCCCTGATGTTAATCGGGTCTTGATTCGCTTGACGCTGCTG” registered a binding signal of 7.47 z-score. “CCGATTAACATCAGGGGGTTTAATGATGTTAATCGGGTCTTGATTCGCTTGACGCTGCTG” came in with a binding signal of 6.77 z-score. The result for “CCGATTAACATCAAATTCCCCCCTGATGTTAATCGGGTCTTGATTCGCTTGACGCTGCTG” reads 8.88 z-score; that for “CCGATTAACATCACGAATCCCCCTGATGTTAATCGGGTCTTGATTCGCTTGACGCTGCTG”, 7.96 z-score. With “CCGATTAACATCACGGGGAATCCTGATGTTAATCGGGTCTTGATTCGCTTGACGCTGCTG”, the binding signal is 8.84 z-score. The sequence “CCGATTAACATCAGGGAAAATAATGATGTTAATCGGGTCTTGATTCGCTTGACGCTGCTG” yielded a binding signal of 8.05 z-score.

In the case of “CCGATTAACATCAGGGGACTTTATGATGTTAATCGGGTCTTGATTCGCTTGACGCTGCTG”, the binding signal turned out to be 7.92 z-score. For the sequence “CCGATTAACATCACATTCCCCCCTGATGTTAATCGGGTCTTGATTCGCTTGACGCTGCTG”, the binding signal was determined as 6.97 z-score. The result for “CCGATTAACATCAACAAACCCCCTGATGTTAATCGGGTCTTGATTCGCTTGACGCTGCTG” reads 6.79 z-score; that for “CCGATTAACATCAGGAAACCCCATGATGTTAATCGGGTCTTGATTCGCTTGACGCTGCTG”, 2.64 z-score; that for “CCGATTAACATCAAATTCCCCCTTGATGTTAATCGGGTCTTGATTCGCTTGACGCTGCTG”, 11 z-score.

As for “CCGATTAACATCAAAATTTCCCATGATGTTAATCGGGTCTTGATTCGCTTGACGCTGCTG”, the binding signal is 6.16 z-score. The result for “CCGATTAACATCAGGCAACCCCCTGATGTTAATCGGGTCTTGATTCGCTTGACGCTGCTG” reads 3.97 z-score; that for “CCGATTAACATCAAGGGTGGGAATGATGTTAATCGGGTCTTGATTCGCTTGACGCTGCTG”, 1.42 z-score; that for “CCGATTAACATCAGGGGAACAACTGATGTTAATCGGGTCTTGATTCGCTTGACGCTGCTG”, 5.57 z-score. Turning to “CCGATTAACATCACCGTTCCCCCTGATGTTAATCGGGTCTTGATTCGCTTGACGCTGCTG”, the binding signal worked out at 6.93 z-score. In turn, “CCGATTAACATCAAAACATTCCCTGATGTTAATCGGGTCTTGATTCGCTTGACGCTGCTG” returned a binding signal of 4.94 z-score. Take “CCGATTAACATCAGGGATTTTACTGATGTTAATCGGGTCTTGATTCGCTTGACGCTGCTG”: the binding signal turned out to be 2.96 z-score. Regarding “CCGATTAACATCACGGGAGTCCCTGATGTTAATCGGGTCTTGATTCGCTTGACGCTGCTG”, the binding signal is 4.12 z-score. For “CCGATTAACATCAAAATCCCCCATGATGTTAATCGGGTCTTGATTCGCTTGACGCTGCTG”, the binding signal turned out to be 10.2 z-score. In turn, “CCGATTAACATCAAGGGAAATCCTGATGTTAATCGGGTCTTGATTCGCTTGACGCTGCTG” yielded a binding signal of 6.52 z-score. In the case of “CCGATTAACATCAGGGTAAACCCTGATGTTAATCGGGTCTTGATTCGCTTGACGCTGCTG”, the binding signal stood at 2.62 z-score. In turn, “CCGATTAACATCAATCTTTCCCCTGATGTTAATCGGGTCTTGATTCGCTTGACGCTGCTG” showed a binding signal of 8.93 z-score.

Take “CCGATTAACATCACGAATTTCCCTGATGTTAATCGGGTCTTGATTCGCTTGACGCTGCTG”: the binding signal came to 6.67 z-score. The sequence “CCGATTAACATCAGGACCTCCCCTGATGTTAATCGGGTCTTGATTCGCTTGACGCTGCTG” yielded a binding signal of 2.85 z-score. Take “CCGATTAACATCAGGGGATTTAATGATGTTAATCGGGTCTTGATTCGCTTGACGCTGCTG”: the binding signal is 9.99 z-score. The result for “CCGATTAACATCAAATTTCCCGTTGATGTTAATCGGGTCTTGATTCGCTTGACGCTGCTG” reads 5.5 z-score. On to “CCGATTAACATCATGGGGAAAAATGATGTTAATCGGGTCTTGATTCGCTTGACGCTGCTG”, for which the binding signal turned out to be 8.82 z-score. In the case of “CCGATTAACATCAAAACCCCCCATGATGTTAATCGGGTCTTGATTCGCTTGACGCTGCTG” it was 6.57 z-score; in that of “CCGATTAACATCAAAGAAACCCCTGATGTTAATCGGGTCTTGATTCGCTTGACGCTGCTG”, 5.11 z-score; in that of “CCGATTAACATCACGTACTTCCCTGATGTTAATCGGGTCTTGATTCGCTTGACGCTGCTG”, 1.78 z-score. In turn, “CCGATTAACATCAGGATTACCCCTGATGTTAATCGGGTCTTGATTCGCTTGACGCTGCTG” returned a binding signal of 3.63 z-score. For “CCGATTAACATCAACGAATTCCCTGATGTTAATCGGGTCTTGATTCGCTTGACGCTGCTG”, the binding signal was determined as 4.93 z-score. In turn, “CCGATTAACATCAGGGGGAGGAATGATGTTAATCGGGTCTTGATTCGCTTGACGCTGCTG” had a binding signal of 6.46 z-score. In turn, “CCGATTAACATCAGGGGTAAATATGATGTTAATCGGGTCTTGATTCGCTTGACGCTGCTG” had a binding signal of 3.87 z-score. “CCGATTAACATCAGGGAAGAACCTGATGTTAATCGGGTCTTGATTCGCTTGACGCTGCTG”: the binding signal worked out at 3.35 z-score.

For “CCGATTAACATCAAAATTACCCATGATGTTAATCGGGTCTTGATTCGCTTGACGCTGCTG”, the binding signal is 4.25 z-score. Regarding “CCGATTAACATCAAATTCCCCCGTGATGTTAATCGGGTCTTGATTCGCTTGACGCTGCTG”, the binding signal was found to be 9.58 z-score. The sequence “CCGATTAACATCAGGGGGATTACTGATGTTAATCGGGTCTTGATTCGCTTGACGCTGCTG” had a binding signal of 8.21 z-score.
